Where “and” joins values, the source holds several entries; their conditions need not be identical. Equal values may be shown once. Where a name gives a salt, the structure may show the parent alone.
Legend:
Test in all cases: Euclidean distance of Cell Painting phenotypic profile (signed KS, 77 features) to DMSO centroid (dimensionless distance); 5 or 10 uM (library dependent); higher = stronger phenotypic change vs DMSO (phenoactivity)
Settings in all cases: 48 h
786-O = tested on: 786-O
Outline: (§1)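 Library compounds were applied at 10 or 5 uM, depending on the library, with 0.1% DMSO final, for 48 h to five cancer lines and a healthy fibroblast line. After staining, cells were imaged confocally at 20X across 9 fields per well, and Harmony extracted 77 features, each scored as a signed Kolmogorov-Smirnov statistic against vehicle wells on the same plate. Phenoactivity is the Euclidean distance between each profile and the median vehicle profile, with profiles first plate-position corrected, correlation-weighted and averaged over replicates at the top dose.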

A549 = tested on: A549
Outline: as §1

DU145 = tested on: DU145
Outline: as §1

FB = tested on: FB
Outline: as §1

HEPG2 = tested on: HEPG2
Outline: as §1

OVCAR4 = tested on: OVCAR4
Outline: as §1

Structure (SMILES)	Euclidean distance (786-O)	Euclidean distance (A549)	Euclidean distance (DU145)	Euclidean distance (FB)	Euclidean distance (HEPG2)	Euclidean distance (OVCAR4)
Cc1ccc(-c2cc(C(F)(F)F)nn2-c2ccc(S(N)(=O)=O)cc2)cc1 [Celecoxib]	1.6	1.23	1.67	1.09	1.08	1.37
C[C@@H]1CCN(C(=O)CC#N)C[C@@H]1N(C)c1ncnc2[nH]ccc12	0.925 and 0.548	0.553 and 0.511	1.04 and 0.639	0.618 and 0.551	0.886 and 0.785	0.908 and 0.677
O=C(O)CCCc1cc2cc(Cl)ccc2n1S(=O)(=O)c1ccc2ncsc2c1 [Lanifibranor(IVA-337)]	0.7	0.787	0.862	0.874	0.544	1.53
CCOc1nc2cccc(C(=O)OCc3oc(=O)oc3C)c2n1Cc1ccc(-c2ccccc2-c2noc(=O)[nH]2)cc1 [Azilsartan Medoxomil]	0.852	1.33	0.487	0.689	0.927	0.929
Cc1onc(-c2c(F)cccc2Cl)c1C(=O)N[C@@H]1C(=O)N2[C@@H]1SC(C)(C)[C@@H]2C(=O)O [Flucloxacillin sodium]	1.14	0.772	1.17	1.12	0.664	1.72
Cn1cncc1[C@@](N)(c1ccc(Cl)cc1)c1ccc2c(c1)c(-c1cccc(Cl)c1)cc(=O)n2C [Tipifarnib]	2.23	2.94	2.5	2.31	1.91	2.15
CCOC(=O)[C@H](CCc1ccccc1)N[C@@H](C)C(=O)N1Cc2cc(OC)c(OC)cc2C[C@H]1C(=O)O [Moexipril HCl]	1.48	1.49	1.02	0.74	2.35	1.78
CC1=C(C(=O)O)N2C(=O)[C@@H](NC(=O)[C@H](N)c3ccc(O)cc3)[C@H]2SC1 [Cefadroxil hydrate]	1.09	0.5	0.78	0.785	0.893	0.794
O=C1Nc2ccccc2/C1=C1/Nc2ccccc2C1=O [Indirubin]	1.05	1.12	0.786	0.965	1.58	1.03
CN[C@H]1CN(c2ccc3c(=O)c(C(=O)O)cn(-c4nccs4)c3n2)C[C@@H]1OC [Voreloxin (SNS-595) hydrochloride]	3.32	3.76	2.41	3.35	2.43	3.8
C[C@@H](CN1CC(=O)NC(=O)C1)N1CC(=O)NC(=O)C1 [Dexrazoxane HCl (ICRF-187. ADR-529)]	1.38	1.71	1.21	1.96	1.47	1.89
O=C1c2c(O)cccc2Cc2cccc(O)c21 [Dithranol]	2.26	0.754	1.2	2.24	0.979	2.04
Nc1ccn([C@@H]2O[C@H](CO)[C@@H](O)[C@H]2O)c(=O)n1 [Cytidine]	1.92	0.659	1.04	0.943	1.9	1
OCCn1cc(-c2cnc3nnn(Cc4ccc5ncccc5c4)c3n2)cn1	0.916	0.988	0.98	0.792	1.2	1.08
CCN1CCN(Cc2ccc(-c3cc4c(N[C@H](C)c5ccccc5)ncnc4[nH]3)cc2)CC1	2.34	3.77	1.92	2.96	1.73	1.02
Cc1ccc(C)c(OCCCC(C)(C)C(=O)O)c1 [Gemfibrozil]	1.23	0.801	1.51	1.06	1.97	1.02
CO/N=C(\C(=O)N[C@@H]1C(=O)N2C(C(=O)O)=CCS[C@H]12)c1csc(N)n1 [Ceftizoxime sodium]	0.557	0.807	1.33	1.07	0.578	0.958
N#CCNC(=O)c1ccc(-c2ccnc(Nc3ccc(N4CCOCC4)cc3)n2)cc1 [Momelotinib (CYT387)]	2.83	3.71	3.36	3.49	2.74	2.48
CC(=O)S[C@@H]1CC2=CC(=O)CC[C@]2(C)[C@H]2CC[C@@]3(C)[C@@H](CC[C@@]34CCC(=O)O4)[C@H]12 [Spironolactone]	0.955	0.839	1.3	1.04	0.705	0.776
CC1=C(/C=C/C(C)=C/C=C/C(C)=C/CO)C(C)(C)CCC1 [Vitamin A]	0.784	1.06	0.821	1.61	0.745	1.33
Cc1onc(-c2ccccc2)c1-c1ccc(S(N)(=O)=O)cc1 [Valdecoxib]	1.12	1.19	0.983	1.21	0.509	1.58
O=S(=O)(O)CCCCOC[C@H]1O[C@@H]2O[C@H]3[C@H](O)[C@@H](O)[C@@H](O[C@H]4[C@H](O)[C@@H](O)[C@@H](O[C@H]5[C@H](O)[C@@H](O)[C@@H](O[C@H]6[C@H](O)[C@@H](O)[C@@H](O[C@H]7[C@H](O)[C@@H](O)[C@@H](O[C@H]8[C@H](O)[C@@H](O)[C@@H](O[C@H]1[C@H](O)[C@H]2O)O[C@@H]8CO)O[C@@H]7COCCCCS(=O)(=O)O)O[C@@H]6COCCCCS(=O)(=O)O)O[C@@H]5COCCCCS(=O)(=O)O)O[C@@H]4COCCCCS(=O)(=O)O)O[C@@H]3COCCCCS(=O)(=O)O [Captisol (SBE-Œ≤-CD)]	1.09	0.893	0.704	1.13	1.38	1.1

Reference: the supplement of paper PMC10127200
